For 40 molecules, growth results are on record in PubChem BioAssay (NCI).

The panel holds about 83,000 compounds, 20% with a hit somewhere; the sample as a whole holds those more often.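 Percent growth is the endpoint: 0 to 100 indicates growth inhibition (40 means 60% inhibition), 0 means no net growth, and negative values indicate cell death.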 The source made the active and inactive calls.

The subject of the test is HT29 colon. The experiment in a line: NCI-60 one-dose screen, 48 h (100 = growth as untreated, 0 = no growth, -100 = all killed). The note with it: 10 µM unless noted. As for the experimental part: Growth inhibition of the HT29 human tumor cell line is measured as a screen for anti-cancer activity. Cells are grown in 96 well plates and exposed to the test compound for 48 hours. Compounds are tested at a single concentration, which is 10^-5 M for most compounds. The reported endpoint is percent growth (GI% or GIPRCNT), where numbers from 0 - 100% represent growth inhibition, and numbers from -100% - 0 represent cell death. For example, a value of 40 represents 60% growth inhibition. A value of 0 means no net growth occurred over the course of the experiment. A value of -40 indicates 40% of cells at the beginning of the experiment died by the end of the experiment. A value of -100 means all cells are dead at the end of the experiment.
NCI-60 Human Tumor Cell Lines Screen was performed using the standard one-dose NCI protocol, which is described in more detail at https://dtp.cancer.gov/discovery_development/nci-60/default.htm.
Compounds with GIPRCNT values below 10 were considered active. Activity score was based on GIPRCNT using the following formula: […]
Score is 0 for GIPRCNT values of 100 or above, 50 for GIPRCNT values of 0, and 100 for GIPRCNT values of -100.
For the molecule `CCN(CC)CCNCC(=O)Oc1ccc(/C=C/C(=O)CC(=O)/C=C/c2ccc(OC(=O)CNCCN(CC)CC)c(OC)c2)cc1OC`, the growth is -80.7% (active). The figure for `Cc1nn(-c2ccccc2)c2nc(N)c(C3=NCCO3)nc12` is 100% (inactive); for `CC(=O)Nc1c(Cl)cc2c(c1Cl)Cc1ccccc1-2` it is 106% (inactive); for `N/C(=N\c1nc2ccccc2s1)NC(=O)Nc1ccccc1Cl` it is 5.03% (active). In the case of `CC(C)Sc1nc(Cl)c(C#N)c(-c2ccc(F)cc2)n1`, the growth is 103% (inactive). On to `COc1ccc(C2CC(c3ccc(Nc4ccnc5cc(Cl)ccc45)cc3)=NN2C(C)=O)cc1` (stereo not given), for which the growth is 27.4% (inactive). On to `COc1ccc(/C=C2\CCc3ccccc3C2=O)cc1`, for which the growth is 80.4% (inactive). As to `COc1cccc(CCN2C(=O)CCC3=C2CCC3=O)c1`, the growth is 106% (inactive). Turning to `Oc1ccccc1/C=N/N1CCCCCC1`, the growth is 97.6% (inactive). The figure for `COc1cc(/C=C\C(C)=N\Nc2ccccc2)ccc1O` is 108% (inactive). On to `NC(=O)c1cc(Cl)ccc1NC(=O)c1ccccc1-c1ccccc1`, for which the growth is 9.11% (active).

As to `COC(=O)c1cc2c(/C=C3/NC(=S)NC3=O)coc2n1C`, the growth is 116% (inactive).

With `Cc1csc(C#Cc2cncc(O)c2)n1`, the growth is 110% (inactive). In the case of `NC(=O)NC1(C(=O)O)CCCC1`, the growth was 108% (inactive). On to `CCN(CC)CCOCC[C@H]1CC[C@H]2[C@@H]3[C@H](C)Cc4cc(OS(N)(=O)=O)ccc4[C@H]3CC[C@]12C`, for which the growth is -63.8% (active). On to `Nc1ccc2c(c1)Cc1cc(Cl)c(Cl)cc1-2`, for which the growth was 93.1% (inactive).

Regarding `NS(=O)(=O)c1ccc(-n2ncc3c(N/N=C/c4ccccc4)ncnc32)cc1`, the growth was 81% (inactive). Take `Cc1cc(C)c2c(N)c3cccc(C)c3nc2n1`: the growth was 0.696% (active). As for `O=C(Nc1nc2c(C(F)(F)F)cccc2s1)c1cc(Cl)ccc1O`, the growth is 0.653% (active). For `CC1CN(CC(O)c2ccc(Br)cc2)CCO1` (stereo not given), the growth is 113% (inactive). For the molecule `COc1ccc(NS(=O)(=O)N2CCCCC2)cc1`, the growth was 102% (inactive). As for `OCCN1CCN(CCCN2c3ccccc3Sc3ccc(C(F)(F)F)cc32)CC1`, the growth is -43% (active). For `CC(C)CC1NC(=O)C(CCCN)NC(=O)C(C(C)C)NC(=O)C2CCCN2C(=O)C(Cc2ccccc2)NC(=O)C(CC(C)C)NC(=O)C(CCCN)NC(=O)C(C(C)C)NC(=O)C2CCCN2C(=O)C(Cc2ccccc2)NC1=O` (stereo not given) the value was -51.7% (active); for `CC(NC(N)=S)c1ccccc1` (stereo not given), 110% (inactive); for `COC(=O)c1cc2oc(/C=N\NC(=O)c3cc4oc(C)c(C)c4[nH]3)cc2[nH]1`, 111% (inactive). The figure for `O=Cc1ccccc1C(=O)O` is 100% (inactive); for `O=C(Nc1ccccc1OC(=O)c1ccccc1)c1ccccc1` it is 51.9% (inactive). For `COc1cccc(N2CCN(c3cccc(C)n3)CC2)c1`, the growth was 94.9% (inactive). As for `COc1ccc2c(c1)c(CC(=O)[Se]C)c(C)n2C(=O)c1ccc(Cl)cc1`, the growth was 2.05% (active). For the molecule `CC(=O)OCC(=O)[C@@]1(O)CC[C@H]2[C@@H]3CCC4=CC(=O)CC[C@]4(C)[C@@]3(F)[C@@H](O)C[C@@]21C`, the growth was 114% (inactive). For `COc1cccc(/C=N\NC(=O)c2ccncc2)c1O`, the growth is 67.6% (inactive).

In the case of `Cc1ccc2nc(-c3ccc(N(C)C)c(Br)c3)cn2c1`, the growth was 72.8% (inactive). The figure for `Cn1cc(NC(=O)Nc2cc(C(=O)O)n(C)c2)cc1C(=O)O` is 107% (inactive). `COc1ccc(CNC(=O)c2c(C)n([O-])c3cc(F)c(F)cc3[n+]2=O)cc1`: the growth was 93% (inactive). For `COc1ccc2c(c1)CC/C(=C\c1ccc(OCC(=O)Nc3nc4ccccc4s3)cc1)C2=O` the value was 103% (inactive); for `C(=C1c2ccccc2-c2ccccc21)c1ccncc1`, 8.42% (active).

`Cc1onc(-c2ccccc2Cl)c1C(=O)N[C@@H]1C(=O)N2[C@@H]1SC(C)(C)[C@@H]2C(=O)O`: the growth was 105% (inactive). Turning to `COc1ccc(-n2cnc3cc(C(=O)N4CCCCC4)ccc32)cc1`, the growth was 102% (inactive). Turning to `O=C(CN1CCN(c2ccc(Cl)cc2)CC1)N1CCN(c2nnc(-c3ccc(Cl)cc3)c(-c3ccc(Cl)cc3)n2)CC1`, the growth is 57.3% (inactive). In the case of `CCCCCc1c(C)[nH]c(/C=C2\N=C(c3ccc[nH]3)C=C2OCc2ccccc2)c1C`, the growth was -80.9% [100 µM] (active).
